From the supplement of paper PMC9023506
Counter-ions that a name gives are not always drawn.

Test system: Danio rerio larvae (5 dpf)
Experiment: habituation to 1-s acoustic pulses, difference vs DMSO (percentage points (treated minus DMSO)); higher = more of the behaviour than the DMSO vehicle control
Conditions: 10 µM; exposure time: 3 h pre-incubation + 3 h imaging
Protocol: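 5-dpf wild-type zebrafish larvae were imaged in 96-well plates. They were treated with 190 Tocris FDA-approved drugs at 10 µM (1 µl/ml DMSO) for 3 h before and 3 h during imaging at 28.5 °C, 48 larvae per drug. Automated image analysis gave % time moving and optomotor responses. Values are drug group mean minus DMSO vehicle mean (n=844), in percentage points, for 10 behaviours.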

Row | Compound | habituation to 1-s acoustic pulses
1 | Brc1c(NC2=NCCN2)ccc2nccnc12 | -5.95
2 | C#C[C@]1(O)CC[C@H]2[C@@H]3CCC4=CC(=O)CC[C@@H]4[C@H]3CC[C@@]21CC [Levonorgestrel] | -7.34
3 | CCOc1nc2cccc(C(=O)O)c2n1Cc1ccc(-c2ccccc2-c2noc(=O)[nH]2)cc1 [Azilsartan] | 6.99
4 | Nc1ccn([C@@H]2O[C@H](CO)[C@@H](O)C2(F)F)c(=O)n1 [Gemcitabine hydrochloride] | -2.82
5 | CN1CCN2c3ncccc3Cc3ccccc3C2C1 (stereo not given) [Mirtazapine] | -2.79
6 | NC(=O)c1ncn([C@@H]2O[C@H](CO)[C@@H](O)[C@H]2O)n1 [Ribavirin] | -1.17
7 | CCC(C)(C)C(=O)O[C@H]1C[C@@H](C)C=C2C=C[C@H](C)[C@H](CC[C@@H]3C[C@@H](O)CC(=O)O3)[C@H]21 [Simvastatin] | -1.13
8 | CCCCC1=NC2(CCCC2)C(=O)N1Cc1ccc(-c2ccccc2-c2nnn[nH]2)cc1 [Irbesartan] | 1.51
9 | CC(C)[C@H]1CC[C@H](C(=O)N[C@H](Cc2ccccc2)C(=O)O)CC1 [Nateglinide] | 0.774
10 | CC(C)(C#N)c1cc(Cn2cncn2)cc(C(C)(C)C#N)c1 [Anastrozole] | 6.34
11 | C[C@]12CC[C@@H]3c4ccc(O)cc4C[C@@H](CCCCCCCCC[S+]([O-])CCCC(F)(F)C(F)(F)F)[C@H]3[C@@H]1CC[C@@H]2O (stereo not given in full) | -2.82
12 | Cc1cc(C2CCCCC2)n(O)c(=O)c1 [Ciclopirox] | 0.443
13 | O=C(NCC1CCCCN1)c1cc(OCC(F)(F)F)ccc1OCC(F)(F)F (stereo not given) [Flecainide acetate] | -2.35
14 | CCOc1nc2cccc(C(=O)O)c2n1Cc1ccc(-c2ccccc2-c2nnn[nH]2)cc1 [Candesartan] | 4.86
15 | COc1ccc(Cl)cc1C(=O)NCCc1ccc(S(=O)(=O)NC(=O)NC2CCCCC2)cc1 [Glibenclamide] | -1.87
16 | CC(C)N(CCCCOCC(=O)NS(C)(=O)=O)c1cnc(-c2ccccc2)c(-c2ccccc2)n1 [Selexipag] | -0.45
17 | CC(=O)O[C@H]1C(=O)[C@@]2(C)[C@H]([C@H](OC(=O)c3ccccc3)[C@]3(O)C[C@H](OC(=O)[C@H](O)[C@@H](NC(=O)c4ccccc4)c4ccccc4)C(C)=C1C3(C)C)[C@]1(OC(C)=O)CO[C@@H]1C[C@@H]2O [Taxol] | -2.74
18 | C[C@]12CCC(=O)C=C1CC[C@@H]1[C@@H]2[C@@H](O)C[C@@]2(C)[C@H]1CC[C@]2(O)C(=O)CO [Hydrocortisone] | 2.73
19 | CN1CCN(CCCN2c3ccccc3Sc3ccc(Cl)cc32)CC1 [Prochlorperazine dimaleate] | -7.34
20 | CCCc1nc2c(C)cc(-c3nc4ccccc4n3C)cc2n1Cc1ccc(-c2ccccc2C(=O)O)cc1 [Telmisartan] | -0.195

Row | Compound | habituation to 1-s acoustic pulses
21 | COC(c1ccccc1)(c1ccccc1)[C@H](Oc1nc(C)cc(C)n1)C(=O)O [Ambrisentan] | 1.34
22 | Cn1cnc([N+](=O)[O-])c1Sc1ncnc2[nH]cnc12 [Azathioprine] | -2.96
23 | C[C@@H](O[C@H]1OCCN(Cc2n[nH]c(=O)[nH]2)[C@H]1c1ccc(F)cc1)c1cc(C(F)(F)F)cc(C(F)(F)F)c1 [Aprepitant] | 0.23
24 | CC1=Nc2ccc(Cl)cc2S(=O)(=O)N1 [Diazoxide] | 9.12
25 | Cc1cn([C@H]2C=C[C@@H](CO)O2)c(=O)[nH]c1=O [Stavudine] | -0.918
26 | COc1cc([C@@H]2c3cc4c(cc3[C@@H](O[C@@H]3O[C@@H]5CO[C@@H](C)O[C@H]5[C@H](O)[C@H]3O)[C@H]3COC(=O)[C@H]23)OCO4)cc(OC)c1O [Etoposide] | 0.485
27 | C[C@@H]1C[C@H]2[C@@H]3CCC4=CC(=O)C=C[C@]4(C)[C@@]3(F)[C@@H](O)C[C@]2(C)[C@@]1(O)C(=O)CO [Dexamethasone] | 2.44
28 | OC(CNCC(O)C1CCc2cc(F)ccc2O1)C1CCc2cc(F)ccc2O1 (stereo not given) [Nebivolol hydrochloride] | -9.34
29 | Nc1nc2c(ncn2COCCO)c(=O)[nH]1 [Acyclovir] | 1.89
30 | CCN(Cc1ccncc1)C(=O)C(CO)c1ccccc1 (stereo not given) [Tropicamide] | -1.73
31 | O=C(O)C[C@H](O)C[C@H](O)/C=C/c1c(C2CC2)nc2ccccc2c1-c1ccc(F)cc1 [Pitavastatin calcium] | -6.74
32 | CC(C)C(=O)Nc1ccc([N+](=O)[O-])c(C(F)(F)F)c1 [Flutamide] | -15.5
33 | CCCc1nn(C)c2c(=O)[nH]c(-c3cc(S(=O)(=O)N4CCN(C)CC4)ccc3OCC)nc12 [Sildenafil citrate] | -2.79
34 | CC1(C)O[C@@H]2[C@@H](CO[C@@]3(COS(N)(=O)=O)OC(C)(C)O[C@@H]23)O1 [Topiramate] | -3.26
35 | CCCC1O[C@@H]2C[C@H]3[C@@H]4CCC5=CC(=O)C=C[C@]5(C)[C@H]4[C@@H](O)C[C@]3(C)[C@]2(C(=O)CO)O1 (stereo not given in full) [Budesonide] | -1.73
36 | CC(C)COCC(CN(Cc1ccccc1)c1ccccc1)N1CCCC1 (stereo not given) [Bepridil hydrochloride] | -6.51
37 | Cc1ccccc1C(=O)Nc1ccc(C(=O)N2CCCC(O)c3cc(Cl)ccc32)c(C)c1 (stereo not given) [Tolvaptan] | 1.17
38 | Nc1nc(Cl)nc2c1ncn2[C@@H]1O[C@H](CO)[C@@H](O)[C@@H]1F [Clofarabine] | -0.305
39 | OCCN1C[C@H](O)[C@@H](O)[C@H](O)[C@H]1CO [Miglitol] | 0.997
40 | COc1ccccc1OCC(O)CN1CCN(CC(=O)Nc2c(C)cccc2C)CC1 (stereo not given) [Ranolazine dihydrochloride] | -4.45
